Hits are enriched below; roughly 21% of the tested compounds scored in any of these assays.
TDP1 cell CPT: qHTS for Inhibitors of human tyrosyl-DNA phosphodiesterase 1 (TDP1): qHTS in cells in presence of CPT | chicken DT40 Tdp1-/-;hTDP1 cells + 20 nM CPT, ATP luminescence, 48 h | Potency, µM (doses to about 46.2 µM), inactives show at the top dose activity change, negative = growth inhibition, usual class: inhibitors | actives 12% (n = 420,000) | AID 686979, 2013; note: potency is the fitted concentration of half-maximal effect; % is set by controls: 0 for no effect and ±100 for the full control effect; nearly all actives have a fitted effect of over 55% in size
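Cell growth measured by CellTiter-Glo luminescence after a minimum 48 h, 37 C compound exposure with 20 nM CPT in Tdp1-knockout DT40 cells stably expressing hTDP1, seeded 400/well; qHTS titration format.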
DRD3 antagonist: qHTS of D3 Dopamine Receptor Antagonist: qHTS | D3R cells, DiscoveRx beta-arrestin luminescence, antagonist mode; hits give low values | D(3) dopamine receptor (Homo sapiens), P35462 | actives 2.5% (n = 360,000) | max response, negative = inhibition, %; in the data active = max response below about -50%; inconclusive = no clear call, values can overlap the other calls; note: % is set by controls: 0 for no effect and ±100 for the full control effect
Target sequence (P35462 whole entry, looked up): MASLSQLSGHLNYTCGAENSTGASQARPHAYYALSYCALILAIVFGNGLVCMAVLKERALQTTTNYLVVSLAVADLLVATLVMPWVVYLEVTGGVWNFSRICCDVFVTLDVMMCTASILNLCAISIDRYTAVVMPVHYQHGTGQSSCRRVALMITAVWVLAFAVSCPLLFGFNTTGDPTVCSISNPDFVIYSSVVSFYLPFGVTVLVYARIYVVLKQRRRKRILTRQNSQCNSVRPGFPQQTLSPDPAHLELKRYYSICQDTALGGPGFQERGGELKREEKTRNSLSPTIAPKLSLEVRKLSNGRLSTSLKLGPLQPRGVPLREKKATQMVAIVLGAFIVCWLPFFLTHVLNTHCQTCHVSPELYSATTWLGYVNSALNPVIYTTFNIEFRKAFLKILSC
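Cells expressing the human receptor were seeded at 1500 cells/well, incubated overnight at 37 degrees C in 5% CO2, then exposed to library compounds with dopamine controls for 90 minutes at 37 degrees C before luminescent detection.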
TDP1 cell noCPT: qHTS for Inhibitors of human tyrosyl-DNA phosphodiesterase 1 (TDP1): qHTS in cells in absence of CPT. DT40 Tdp1-/- hTDP1 cells, no CPT, ATP luminescence, 48 h. Potency, µM (top dose mostly 46.2 µM), for inactives: at the top dose activity change, negative = growth inhibition, actives largely listed as inhibitors. actives 15% (n = 420,000); note: potency is the fitted concentration of half-maximal effect; % is set by controls: 0 for no effect and ±100 for the full control effect; nearly all actives have a fitted effect of over 55% in size
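Camptothecin absent (DMSO only). Human TDP1-complemented DT40 knockout cells, 400 cells/well, 37 °C for minimum 48 hr; ATP measured via CellTiter-Glo, 30 min dark incubation, luminescence.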
D3 ag: qHTS of D3 Dopamine Receptor Agonist: qHTS | AID 652048, 2013 | D3R DiscoveRx beta-arrestin cells, luminescence, 90 min | D(3) dopamine receptor (Homo sapiens), P35462 | actives 0.58% (n = 410,000) | max activation, %; in the data active = max activation above about 30%; note: 0% is about no effect
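Agonist-mode cell screen: cells plated at 1500/well and incubated overnight at 37 °C, then exposed to library compounds for 90 min at 37 °C. Detection reagent was added for 30–60 min at room temperature, and luminescence was read.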
IL1B secr inh: qHTS for Inhibitors of Inflammasome Signaling: IL-1-beta AlphaLISA Primary Screen; THP-1 LPS/ATP IL-1B secretion, AlphaLISA, 16 h; hits give low values; activity change, % at 57.5 µM; actives 4.7% (n = 360,000); AID 743279, 2014; in the data active = activity change below about -50%; inconclusive = mostly about -30% to -49%; note: % is set by controls: 0 for no effect and ±100 for the full control effect
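Secreted IL-1B measured by AlphaLISA bead assay after 16 h compound exposure of THP-1 cells; compounds (final up to 57.5 uM) added 1 h before LPS (250 ng/mL) and ATP (1.25 mM) stimulation; lower signal means less secretion.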
ClpP mod: qHTS Assay for Activators of ClpP; actives 1.9% (n = 340,000); ATP-dependent Clp protease proteolytic subunit (Bacillus subtilis (strain 168)), P80244; Potency, µM (titrated, usually from 57.5 µM), without a hit: at the top dose activity change, negative = active; purified B. subtilis ClpP, FRET peptide cleavage, 20 min; active = well fitted falling curve with a large enough effect; inconclusive = small, poorly fitted or top-dose-only effect; inactive = no such curve, though single readings can be large or run the other way; note: potency is the fitted concentration of half-maximal effect; the source files actives as falling curves though it sought activators and does not explain the sign; nearly all actives have a fitted effect of over 65% in size
Target sequence (P80244 whole entry, looked up): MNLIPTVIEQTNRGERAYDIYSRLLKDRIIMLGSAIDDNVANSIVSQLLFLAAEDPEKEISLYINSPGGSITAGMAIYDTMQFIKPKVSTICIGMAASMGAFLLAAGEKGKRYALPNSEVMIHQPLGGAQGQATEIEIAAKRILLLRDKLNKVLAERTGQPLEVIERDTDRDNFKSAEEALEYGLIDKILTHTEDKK
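Purified B. subtilis ClpP, 10 microg/mL final in Tris/HCl pH8 with KCl, BSA, glycerol and Tween-20, cleaved an Abz/nitrotyrosine-quenched decapeptide. Fluorescence (ex 320, em 430) was read at 0 and 20 min at room temperature. Delta was normalized to 5.8 microM ADEP and DMSO/no-enzyme controls.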
Numbers without * were called inactive. Unless noted, calls come from the whole dose curve; as a rule, active = well fitted inhibition curve with a large enough effect; inconclusive = small, poorly fitted or top-dose-only effect; inactive = flat fitted curve, though single readings scatter.

What do the screens show for `O=C(N/N=C/c1ccccc1OC(=O)c1ccc2c(c1)OCO2)c1ccccc1`?
TDP1 cell CPT: 4.1µM*; DRD3 antagonist: 10; TDP1 cell noCPT: 4.1µM*; D3 ag: 6; IL1B secr inh: 0; ClpP mod: 1%

What do the screens show for `COc1ccc(CNC[C@@H](CCCCN(C)Cc2ccc(OC)cc2)N2C[C@H](c3ccccc3)N(CCc3ccc(Cl)c(Cl)c3)C(=O)C2=O)cc1`?
TDP1 cell CPT: inconclusive; DRD3 antagonist: -7; TDP1 cell noCPT: 4.1µM*; D3 ag: -13; IL1B secr inh: inconclusive; ClpP mod: 0%

What do the screens show for `Cc1nc2c(-c3ccccc3)c(C)nn2c(C)c1CCC(=O)N1CCN(c2ccc(F)cc2)CC1`?
TDP1 cell CPT: inconclusive; TDP1 cell noCPT: inconclusive; D3 ag: 9; ClpP mod: 0%

How did CCOc1cccc(C(=O)Nc2ccncc2)c1 do in these assays?
TDP1 cell CPT: 23µM*; DRD3 antagonist: 19; TDP1 cell noCPT: inconclusive; D3 ag: 0; IL1B secr inh: 14; ClpP mod: 1%

What do the screens show for `Cc1ccc(C)c(N2CCN(C(=O)c3ccc(CS(=O)(=O)c4ccccc4C)o3)CC2)c1`?
TDP1 cell CPT: 18µM*; DRD3 antagonist: 29; TDP1 cell noCPT: 18µM*; D3 ag: 75*; IL1B secr inh: 1; ClpP mod: 1%

What do the screens show for `COCCNc1nc2c(c(=O)n(C)c(=O)n2C)n1Cc1c(F)cccc1Cl`?
TDP1 cell CPT: 1.8µM*; TDP1 cell noCPT: 2.6µM*; D3 ag: 15; ClpP mod: 0%

What do the screens show for `Nc1c(N(Cc2ccco2)C(=O)COc2ccc(Cl)cc2)c(=O)[nH]c(=O)n1Cc1ccccc1`?
TDP1 cell CPT: 1%; DRD3 antagonist: -3; TDP1 cell noCPT: -3%; D3 ag: 2; IL1B secr inh: 1; ClpP mod: 1%

Results for CCCc1cc(NCCN(C)C)n2c(nc3ccccc32)c1C#N ?
TDP1 cell CPT: -9%; DRD3 antagonist: -6; TDP1 cell noCPT: inconclusive; D3 ag: 2; IL1B secr inh: -10; ClpP mod: 5%

Results for COc1ccc(NC(=O)N2CC[C@@]3(CCCN(S(C)(=O)=O)C3)C2)cc1 ?
TDP1 cell CPT: -2%; TDP1 cell noCPT: -2%

What do the screens show for `COc1ccc(-c2nc3scc(CCNS(=O)(=O)c4ccc(C)cc4)n3n2)cc1`?
TDP1 cell CPT: inconclusive; TDP1 cell noCPT: inconclusive; D3 ag: 12; ClpP mod: -4%

Results for O=C1Nc2c(c(=O)[nH]c(=O)n2-c2ccccc2)C(C(F)(F)F)(C(F)(F)F)N1 ?
TDP1 cell CPT: -10%; DRD3 antagonist: -21; TDP1 cell noCPT: 2%; D3 ag: -13; IL1B secr inh: 3; ClpP mod: 0%

What do the screens show for `COc1ccc2c(c1OC)c(=O)n1c3ccc(OC(C)C(=O)NCCCN4CCOCC4)cc3c3ccnc2c31` (configuration not stated)?
TDP1 cell CPT: 13µM*; DRD3 antagonist: -9; TDP1 cell noCPT: 6.5µM*; D3 ag: 2; IL1B secr inh: inconclusive; ClpP mod: 5%

How did O=C(CN1c2ccccc2Sc2ccccc21)NNC(=O)Nc1cccc(Cl)c1 do in these assays?
TDP1 cell CPT: 23µM*; DRD3 antagonist: inconclusive; TDP1 cell noCPT: 10µM*; D3 ag: -4; IL1B secr inh: -88*

Results for Oc1ccc(O)cc1 ?
TDP1 cell CPT: 21µM*; TDP1 cell noCPT: inconclusive; D3 ag: 4

Results for CCOc1ccc2c(c1)C(C)=CC(C)(C)N2S(=O)(=O)c1ccc(C)cc1 ?
TDP1 cell CPT: inconclusive; DRD3 antagonist: -19; TDP1 cell noCPT: 6.5µM*; D3 ag: -2; IL1B secr inh: 26

How did COc1ccc(-c2cc(-c3nnc(COC(=O)c4ccncc4)o3)c3ccccc3n2)cc1OC do in these assays?
TDP1 cell CPT: -28%; DRD3 antagonist: 29; TDP1 cell noCPT: 9.2µM*; D3 ag: 5; IL1B secr inh: inconclusive

What do the screens show for `FC(F)(F)c1cc(Sc2ccccc2)nc(-c2ccccn2)n1`?
TDP1 cell CPT: inconclusive; DRD3 antagonist: 31; TDP1 cell noCPT: 15µM*; D3 ag: 34*; IL1B secr inh: 5; ClpP mod: -1%

How did COC(=O)[C@@]12C[C@@H](CC(=O)NCc3ccccc3)C(=O)N(CCc3ccc(OC)c(OC)c3)C1=CCC(C)(C)C2 do in these assays?
TDP1 cell CPT: 13µM*; DRD3 antagonist: 13; TDP1 cell noCPT: 13µM*; D3 ag: -6; IL1B secr inh: -28; ClpP mod: -2%

What do the screens show for `Cc1cc(Oc2ccc(Cl)cc2Cl)nc(C#N)n1`?
TDP1 cell CPT: 11µM*; TDP1 cell noCPT: 18µM*; ClpP mod: -1%

Results for Cc1ccc(-c2nnc(SCC(=O)N3CCc4ccccc43)o2)cc1 ?
TDP1 cell CPT: 6%; TDP1 cell noCPT: -3%; D3 ag: 6; ClpP mod: -3%

Results for CCN(C)C(=O)Oc1cccc([C@H](C)N(C)C)c1 ?
TDP1 cell CPT: -11%; TDP1 cell noCPT: -11%; D3 ag: 5

What do the screens show for `Cc1cc(C)c(/C([O-])=C(/C(=S)Nc2ccc(SC(F)F)cc2)[n+]2ccccc2)cc1C`?
TDP1 cell CPT: inconclusive; DRD3 antagonist: 49; TDP1 cell noCPT: -77%; D3 ag: 7; IL1B secr inh: 5

Results for Cc1ccc2c(c1)nnn2C1CCN(CC(=O)c2ccc(Cl)cc2)CC1 ?
TDP1 cell CPT: -23%; DRD3 antagonist: 0; TDP1 cell noCPT: -13%; D3 ag: -2; IL1B secr inh: 8; ClpP mod: 0%

What do the screens show for `COc1ccc(CCn2c(C)cc(C(=O)COC(=O)c3ccc(O)cc3O)c2C)cc1`?
TDP1 cell CPT: inconclusive; DRD3 antagonist: 81; TDP1 cell noCPT: inconclusive; D3 ag: 17; IL1B secr inh: 10; ClpP mod: -9%

How did COCCNC(=O)C(c1ccco1)N(C(=O)Cn1nnc2ccccc21)c1cccc(C)c1C (configuration not stated) do in these assays?
TDP1 cell CPT: -7%; DRD3 antagonist: -8; TDP1 cell noCPT: inconclusive; D3 ag: -14; IL1B secr inh: 2; ClpP mod: 0%

How did C=CC[C@@H](CC(=O)N[C@H](CO)Cc1ccccc1)C(=O)N[C@@H](COC(=O)[C@H](CC=C)CC(=O)OC(C)(C)C)Cc1ccccc1 do in these assays?
TDP1 cell CPT: 21µM*; DRD3 antagonist: -21; TDP1 cell noCPT: 23µM*; D3 ag: 4; IL1B secr inh: -17; ClpP mod: 2%

Source: PubChem
